Legend:
Assay in all cases: PBM binding z-score (relative to random genomic background probes); higher = stronger binding; sequences stand for … in GC…GCGATTGACAGCGTAGAATGAAGG
[1] = tested on: RARb homodimer (NR concentration 270 nM)
Method in brief: (§1)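 For binding z-scores, the reference was random background probes on custom Agilent 4×180K protein-binding microarrays. These arrays were incubated 1 h with ligand-free nuclear receptor dimers in PBS pH 7.4, 2% milk, 0.02% Triton X-100, 1 mM DTT, 0.2 mg/mL BSA and 0.4 mg/ml salmon testes DNA. Fluorescence was scanned after antibody detection of each partner (one per run) and regression-normalized.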

[2] = tested on: RARg:RXRa (NR concentration 270 nM, RXRa partner concentration 90 nM)
Method in brief: as §1

[3] = tested on: RARg homodimer (NR concentration 270 nM)
Method in brief: as §1

[4] = tested on: RXRa DBDmut IVT, anti-RXR (DBD mutation: RXRa K156A/R161A, NR concentration 90 nM)
Method in brief: as §1

[5] = tested on: RXRa homodimer (NR concentration 180 nM)
Method in brief: as §1

[6] = tested on: THRa:RXRa (NR concentration 90 nM, RXRa partner concentration 90 nM)
Method in brief: as §1

[7] = tested on: THRa homodimer (NR concentration 90 nM)
Method in brief: as §1

[8] = tested on: VDR homodimer (NR concentration 270 nM)
Method in brief: as §1

Sequence	PBM binding z-score [1]	PBM binding z-score [2]	PBM binding z-score [3]	PBM binding z-score [4]	PBM binding z-score [5]	PBM binding z-score [6]	PBM binding z-score [7]	PBM binding z-score [8]
CTCGGAAGGTCGTGCTCAGGTGAGTATACCAAAC	1.95	3.34	2.31	1.18	2.37	3.59	1.15	0.743
GCTTGTAGATCAAGGTTAAGAACGACTAAGCTAA	0.388	0.414	0.334	0.11	0.789	1.25	-0.079	0.0114
CCTACTGGGCCATTCGGAGGTCATTGATCATATG	3.37	3.59	2.55	0.347	2.38	2.83	1.58	3.03
AGAATGTGGTTACCAAAGATCAGGGAAACGCTTG	-0.487	0.0233	0.17	-0.485	0.156	-0.05	-0.409	-0.534
TGAATGAGGTTATAAGACCAGGGAACGTTGCAAA	0.0287	1.39	0.814	0.698	1.99	1.77	-0.0902	0.336
CGACCAAGGTCAATGCTAGGTCAGTGAAAGCATT	4.82	7.46	6.84	3.44	5.73	4.18	2.25	2.89
ACTAGCAGGCCAGGGGTCACTCAAGATTAGTCCG	4.12	5.09	4.23	1.31	6.16	3.5	1.05	2.8
GCGACTGGGGCAAACCAGGTTACCATAAGGTTGG	1.29	0.596	0.516	-0.486	0.616	3.93	0.684	-0.202
ATAAGTAGGTTAGCTGGGGTCATTCAGACTAGGC	3.84	4.16	2.94	1.95	5.34	5.32	3.54	4.63
AATCAAAGTTCACTAGGTAACGTAAGATTCAGCT	3.41	4.44	4.91	4.32	3.38	2.02	0.0511	3.46
ATTATTAGTTGACTTAGGGCAACCGATACGACGC	1.41	1.11	1.23	0.507	0.918	1.65	1.03	1.41
CCGAGTAGGTTATGGGGCATTCACGCAACGGTGA	0.898	0.542	0.597	-0.117	0.816	0.155	-0.0267	0.416
GCATATAGCTAATACAAGGTGAAAGTCCGATTGT	0.396	0.366	0.451	0.494	0.476	1.43	0.866	0.162
CGTCCAAGGTCAGCAGCTCAGTGAAAGCGACGTG	3.86	5.03	5.8	2.64	4.07	3.44	1.99	0.868
CCGAGTAGGTTATCGGGCATTCAGGCAACGGTGA	0.614	0.431	0.479	-0.164	0.45	0.172	-0.196	-0.435
CAAACTACGTCAAGAGGTCAAAGTCCGCTTCCCG	4.32	5.45	4.73	2.5	6.72	3.72	1.78	4.48
CAAACTAGGTCACCGGAAGGTCTAAGTCCGCATG	4.28	5.48	5.56	1.58	3.87	3.88	2.22	1.68
TCTAGTTGGTCAAAGGTGACACACTCGAAATGCG	2.21	2.9	1.95	1.03	3.06	1.7	0.635	0.44
AGAGTGAGGTTATACGTAGATCAGGGAAGAAAGT	1.53	1.82	1.28	1.38	2.03	2.21	1.15	1.41
TCTTGTAGATCAATAGAGGTTAGGAAAGTGCGCT	0.826	0.947	0.486	0.658	1.29	2	-0.0407	0.48
CCTGCTAGGTCATGGACAGCTAATCTACAGTATG	2.73	4	4.68	1.85	3.17	2.9	0.931	0.0193
CCTTACGGGTCACGAGGGTATAGCACGACGAGCG	3.35	5.85	5.72	0.613	6.79	3.56	0.0461	1.29
CCTATTAGTTGACCATAAGTGCAACCGAAGCTCG	1.59	0.741	0.841	1.18	0.751	0.954	1.18	1.81
TCTAGTTGGTCAAAGGTCCCACACTCGAAATGCG	1.47	1.55	1.05	1.26	1.75	0.71	0.58	0.39
ATCTCTAGGTAAAGATCAGTGAAAGATCGATAGA	-0.585	0.367	0.528	-0.253	0.257	0.044	-0.362	-0.142
CGAACGAGGGCATGAGTTGATATCAAATGCCGAT	0.794	1.37	1.81	2.39	0.883	1.14	-0.157	2.28
TCAGACAAGTGAAGGTAACTCAGGTACGCAGTCG	-0.322	0.211	0.249	1.1	0.825	1.1	-0.375	-0.0282
CCTGCTAAGTCATGGTCAGCTAATCTACAGTATG	0.142	0.135	0.315	0.518	0.0599	-0.13	-0.892	-0.337

From the supplement of paper PMC6555819
